MazEF act = activators of E. coli MazEF toxin-antitoxin RNase, primary screen, biochemical, fluorescence, uHTS; 0.32% of 350,000 active; FAM/BHQ RNA-DNA oligo cleavage fluorescence, 5 h; activation, % at 20 µM; in the data active = activation above about 50%
Target sequence (P0AE70 whole entry, looked up): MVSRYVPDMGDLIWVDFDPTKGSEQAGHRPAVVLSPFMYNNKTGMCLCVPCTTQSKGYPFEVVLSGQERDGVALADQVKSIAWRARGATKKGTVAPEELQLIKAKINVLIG
Anthrax LF inh2 = Bacillus anthracis LF protease inhibitors, primary screen, biochemical, multiplex microsphere, MLPCN library | Lethal factor (Bacillus anthracis), P15917 | multiplex microsphere protease cleavage assay | inhibition, % at 10 µM | 0.12% of 360,000 active
BoNT-F LC inh = BoNT/F light chain protease inhibitors, primary screen, biochemical, flow cytometry, MLPCN library | Botulinum neurotoxin type F light chain protease (Clostridium botulinum) | Multiplex microsphere protease cleavage assay | inhibition, % at 10 µM | 0.22% of 360,000 active | AID 588497, 2011; in the data active = inhibition above about 35%, passing the limit was not always enough; inconclusive = no clear call, values can overlap the other calls
PriA SSB inh = inhibitors of Klebsiella pneumoniae PriA binding to SSB C-terminal tail, primary screen, biochemical, AlphaScreen | AlphaScreen SSBct-PriA binding, biotinylated peptide | inhibition, % at 33 µM | AID 1272365, 2023 | 0.6% of 430,000 active; in the data active = inhibition mostly above about 37%, no sharp cut-off; inactive = mostly below about 20%
Bead autofluor = flagged as autofluorescent in microsphere protease counterscreen; compound autofluorescence counterscreen, microsphere flow cytometry; hits give high values; fluorescence intensity (no concentration beside the values); 3.1% of 360,000 active; in the data active = fluorescence intensity above about 16000; inconclusive = no clear call, values can overlap the other calls
BoNT A protease = BoNT/A light chain protease inhibitors, primary screen, biochemical, flow cytometry, MLPCN library. Botulinum neurotoxin type A light chain protease (Clostridium botulinum A str. ATCC 3502). multiplex microsphere protease substrate cleavage. inhibition, % at 10 µM. 0.17% of 360,000 active. AID 588499, 2011
Numbers stand for hits; n = inactive; u = inconclusive; x = not tested or not shown; ! = repeats disagree. This is a sample that favours compounds with a hit; in the whole collection about 3.3% have one here. Rule as the data show it, unless noted: active = inhibition above about 30%; inconclusive = no clear call, values can overlap the other calls; inactive = below that.

SMILES	MazEF act	Anthrax LF inh2	BoNT-F LC inh	PriA SSB inh	Bead autofluor	BoNT A protease
COc1ccc(C2=NOC(C(=O)NCc3ccco3)C2)cc1 (configuration not stated)	n	n	n	n	20757	n
Cc1cc(CNC(=O)CCc2ccc(S(C)(=O)=O)cc2)c(C)o1	x	x	x	n	x	x
CCN(CC)CCn1c(=O)n(-c2ccc(Cl)cc2)c(=O)c2c3c(sc21)CN(C)CC3	660	n	u	n	n	n
Oc1ccccc1C(=S)N1CCCCC1	n	n	n	n	n	n
COc1ccc(C2NC(=O)C(C)S2)cc1 (configuration not stated)	n	n	n	n	24997	n
O=S(=O)(NCC(c1ccccc1)N1CCNCC1)c1ccc(Cl)cc1 (configuration not stated)	n	n	n	n	21805	n
CCN1CCCc2cc(CCNC(=O)C(=O)NCCOC)ccc21	x	x	x	68	x	x
O=C(Nc1ccc(SCC(=O)N2CCN(c3ccccc3)CC2)nn1)c1ccccc1	x	x	x	n	x	x
Cn1c(COc2ccccc2)nnc1SCC(=O)Nc1ccc(N2CCOCC2)c(Cl)c1	n	n	n	n	17200	u
COc1cc(C(=O)NCCCc2ccc(N(C)C)cc2)cc(OC)c1OC	x	x	x	n	x	x
CCOC(=O)c1cc2c(=O)n3ccccc3nc2n(CCOC)c1=N	x	x	x	n	x	x
COc1ccc(N2CCN(C(=O)c3csc4ccccc34)CC2)cc1	n	n	n	n	16323	n
CC(Cc1ccccc1)=NNc1ccc([N+](=O)[O-])cc1[N+](=O)[O-]	n	n	n	n	n	n
COc1ccc(-n2c(-c3ccccc3)cc3c2CCCC3=O)cc1	n	n	n	n	22566	u
O=C(Nc1ccc(F)cc1F)c1ccc(-c2ccccc2)cc1	x	x	x	n	x	x
Cn1nc(C(=O)N(Cc2ccccc2)Cc2ccccc2)ccc1=O	x	x	x	n	x	x
CC1CCN(c2oc(Cc3cccc4ccccc34)nc2C#N)CC1	n	n	n	56	n	n
Cc1ccc(NC(=S)NNC(=O)c2c([N+](=O)[O-])c(C)nn2C)cc1	n	n	n	n	23365	n
CCOC(=O)CCc1c(C)c2ccc(OC(C)C(=O)OCC)c(C)c2oc1=O (configuration not stated)	n	n	n	n	20895	n
COc1ccccc1NC(=O)C(C)Sc1nccn1C (configuration not stated)	n	n	n	n	n	n
N#Cc1ccccc1NC(=O)C(=O)NCc1ccccc1Cl	x	x	x	n	x	x
NC(=S)NN=C1c2ccccc2-c2ccccc21	n	n	n	n	n	n
COc1ccccc1Oc1ccc2c(c1)C(=O)N(c1ccc(O)cc1)C2=O	n	n	n	n	n	n
O=C(NNc1nc2ccc(F)cc2s1)c1ccc(S(=O)(=O)N2CCc3ccccc3C2)cc1	x	x	x	n	x	x
CC12CCC3C(Br)(CC31C)C2=O (configuration not stated)	x	x	x	n	x	x
SMILES	MazEF act	Anthrax LF inh2	BoNT-F LC inh	PriA SSB inh	Bead autofluor	BoNT A protease
COc1cc(NC(=O)CSc2nnc3n2C(C)(C)Cc2ccccc2-3)cc(OC)c1	n	n	n	n	16774	n
COC1CCN(S(=O)(=O)c2ccc(C(F)(F)F)cc2)CC1	x	x	x	n	x	x
COc1ccc(Cl)cc1C(=O)Nc1ccc2c(c1)CC(=O)N2	x	x	x	n	x	x
COP(=O)(OC)C(NC(=O)C(C)(C)C)=C(Cl)Cl	n	n	n	n	n	n
O=S(=O)(c1ccccc1)C1CC2CCC(C1)N2S(=O)(=O)C1CC1 (configuration not stated)	x	x	x	91	x	x
COc1cc(Br)cc(CN2CCN(C/C=C/c3ccccc3)CC2)c1O	n	n	n	n	n	n
Nc1nc(Cl)cc(Nc2ccc(C(=O)O)cc2)n1	x	x	x	n	x	x
CN1CCc2c(sc3c2c(=O)n(-c2ccc(Cl)cc2)c2nncn32)C1	n	n	n	n	n	n
CCC(=O)N1CCN=C1SCc1ccc(Br)cc1	x	x	x	n	x	x
Cc1cc(NC(=O)c2ccc(NC(=O)CC(C)C)cc2)no1	n	n	n	n	19975	n
N#CCSc1nc2ccc(N3CCCCC3)cc2c(=O)n1Cc1ccccc1	n	n	n	n	29809	n
Cc1cc(C=NNC(N)=S)c(O)c(C=NNC(N)=S)c1	x	x	x	59	x	x
CC(C)c1[nH]nc2c1C(c1cccc(OC(=O)N3CCOCC3)c1)C(C#N)=C(N)O2 (configuration not stated)	n	n	n	n	n	n
O=c1c2ccccc2nc(-c2ccccc2)n1-c1cccnc1	n	n	n	n	22832	u
N#Cc1nc(-c2ccco2)oc1N1CCc2ccccc2C1	n	n	n	43	n	n
CC1(c2cccs2)CC(c2cccs2)=C(C#N)C(=O)N1 (configuration not stated)	n	n	n	n	22806	n
CCCCN(CCCC)S(=O)(=O)c1ccc(NC(=O)Cc2cccs2)cc1	n	n	n	n	23090	n
Cc1cc(/C=C2\C(=O)NC(=O)N(Cc3ccccc3Cl)C2=O)c(C)n1-c1ccc(C(=O)O)cc1	59.1	n	n	n	n	n
CSc1ccccc1NC(=O)Nc1ccccc1	n	n	n	n	25193	u
COCCN1CCCc2ccc(NS(=O)(=O)c3ccc(F)cc3C)cc21	x	x	x	n	x	x
Cc1ccc(-c2ccc(S(=O)(=O)N(CC(F)(F)F)c3ccccc3)cc2)cc1	x	x	x	n	x	x
CC(C)(C)C(=O)Nn1cnc2c(cnn2C(C)(C)C)c1=O	x	x	x	n	x	x
Cc1ccc(OC(C)C(=O)Nc2ccc(S(=O)(=O)Nc3cc(C)on3)cc2)cc1 (configuration not stated)	n	n	n	n	21520	u
NC(CN1CCCC1=O)=NOC(=O)c1ccccc1Cl	x	x	x	n	x	x
O=S(=O)(NC1CCCC1)c1ccccc1Cl	n	n	n	n	20825	u
CN(CC1CCCO1)S(=O)(=O)c1ccc(C(=O)Nc2ccccc2-c2nc3ccccc3[nH]2)cc1 (configuration not stated)	x	x	x	n	x	x
O=C(CCCl)Nc1cc(SCCO)cc([N+](=O)[O-])c1	n	n	n	n	20902	n
COc1cc(OC)cc(C(=O)NC2CCN(Cc3nnnn3Cc3cccs3)CC2)c1	n	n	n	n	25214	n
Cc1ccc(NC(=O)COc2ccccc2CNC(C)(C)CC(C)(C)C)cc1	n	n	n	n	16482	n
Cc1nc(-c2ccccc2Cl)sc1CNS(=O)(=O)c1c(C)noc1C	x	x	x	n	x	x

High-throughput results from PubChem.
